SMILES strings stand for the structures. ± gives the standard deviation of the averaged measurements.

Common to all, as to conditions: concentration: 10 µM; 24 h
The subject of assay [1] is HCC1569. The assay can be described thus: cell number relative to DMSO (% of DMSO); higher = more cells (less growth inhibition / toxicity). An outline of the steps:
(§1)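 HCC1569 and TDF cells (800 per well, 384-well plates, RPMI with 10% FBS) were treated with compounds at 10 µM for 24 h at 37 °C, in triplicate. Cells were fixed in 3.7% formaldehyde and stained with a rabbit anti-H1.0 antibody, an AlexaFluor 647 secondary and DAPI; six fields per well were imaged at ×10. H1.0 nuclear intensity or cell number is expressed as percent of the plate DMSO control, taking the median of replicates. HCC1569 values were smoothed for positional effects.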

The test system of assay [2] is TDF. The assay is described as above. An outline of the steps:
as §1

Assay [3] has as its system TDF. The assay can be described thus: H1.0 immunofluorescence intensity relative to DMSO (% of DMSO); higher = stronger H1.0 induction, active = 120 or more. In outline:
as §1

For assay [4], the system named is HCC1569. The assay can be described thus: H1.0 immunofluorescence intensity relative to DMSO (% of DMSO); higher = stronger H1.0 induction, active = 140 or more. An outline of the steps: as §1
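Throughout, for H1.0 immunofluorescence intensity relative to DMSO: TDF is a line of transformed human dermal fibroblasts of mesenchymal origin.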
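Throughout, for cell number relative to DMSO: TDF denotes transformed human dermal fibroblasts of mesenchymal origin.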

With `CC1(C2CCCC2)Cc2cc(OCC(=O)O)c(Cl)c(Cl)c2C1=O` (stereo not given), the cell number in assay [1] worked out at 103; in assay [2] it was 107. Also, the figures for the H1.0 immunofluorescence intensity in assay [3] and in assay [4] were 91.9 (inactive) and 84.5 (inactive), respectively.

Consider `COc1cccc(/C=N/CC/N=C/c2cccc(OC)c2[O-])c1[O-].[Cl-].[Mn+2]`, for which the cell number in assay [1] worked out at 99.1; in assay [2], 98.1. Further, the H1.0 immunofluorescence intensity in assay [3] is 99.4 (inactive); in assay [4], 108 (inactive).

In the case of `Clc1ccc2c(c1)C(N1CCNCC1)=Nc1ccccc1O2` [Amoxapine], the cell number turned out to be 99.54 ± 0.74 in assay [1] and 99.9 ± 2.6 in assay [2]. The H1.0 immunofluorescence intensity in assay [3] was 99.7 (inactive); in assay [4], 108 (inactive).

For `N[C@H](CO)C(=O)O` [D-Serine], the cell number in assay [1] was found to be 104; in assay [2], 112. The results for the H1.0 immunofluorescence intensity in assay [3] and in assay [4] were 87.2 (inactive) and 102 (inactive), respectively.

Take `Cc1c2c(c(O)c3c(O)cccc13)C(=O)OC2C1C(O)C(=O)C(C(N)=O)=C(O)C1N(C)C` (racemic): the cell number came out at 93.9 in assay [1] and 93.1 in assay [2]. In addition, the H1.0 immunofluorescence intensity in assay [3] is 96.4 (inactive); in assay [4] it was 102 (inactive).

Regarding `NC(N)=NCCCCN=C(N)N.O=S(=O)(O)O` [Arcaine sulfate], the cell number in assay [1] was determined as 104; in assay [2] it was 107. For the same molecule, the H1.0 immunofluorescence intensity in assay [3] is 89 (inactive); in assay [4], 92.3 (inactive).

Consider `O=C(O)C1CCNCC1` [Isonipecotic acid], for which the cell number in assay [1] is 102; in assay [2], 104. In addition, the H1.0 immunofluorescence intensity in assay [3] is 91.5 (inactive); in assay [4] it was 91.2 (inactive).

Turning to `CN(C)CCCC1(c2ccc(F)cc2)OCc2cc(C#N)ccc21` (stereo not given) [Escitalopram], the cell number was determined as 100 in assay [1] and 86.1 in assay [2]. Also, the results for the H1.0 immunofluorescence intensity in assay [3] and in assay [4] were 98 (inactive) and 93.5 (inactive), respectively.

Turning to `Cc1cc2ncc(-c3ccccc3)nc2cc1C`, the cell number in assay [1] was 100; in assay [2], 97.9. In addition, the H1.0 immunofluorescence intensity is 96 (inactive) in assay [3] and 112 (inactive) in assay [4].

With `COc1ccc(C2Sc3ccccc3N(CCN(C)C)C(=O)C2OC(C)=O)cc1.Cl` (stereo not given) [Diltiazem hydrochloride], the cell number was 101 in assay [1] and 100 in assay [2]. For the same molecule, the H1.0 immunofluorescence intensity in assay [3] is 93 (inactive); in assay [4], 98.3 (inactive).

Values taken from the supplement of paper PMC7156485.
